Reference: PubChem BioAssay AID1578 (Sanford-Burnham Center for Chemical Genomics, 2009)
Among all 290,000 compounds or so, about 3,000 (1%) were called active. Cut-off read from the data, not from the text of the source: active = inhibition mostly above about 36% (no sharp cut-off); inactive = mostly below about 34%. For the sample, actives were picked, then their nearest neighbours and some compounds at random.

assay: inhibition of NOD1-driven NF-kB reporter – cell-based, luminescence, uHTS, primary screen (AID 1578); conditions: NOD1-driven NF-kB luciferase reporter cells, at 4 µM, active compounds read high;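 note: HEK-293T reporter cells stimulated with the NOD1 agonist gamma-tri-DAP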

inhibition, inactive:
O=C(Nc1cc2ccccc2oc1=O)c1ccccc1 22.4%
O=C(Nc1ccc(F)cc1)Nc1nnc(-c2ccncc2)s1 -10.7%
COc1ccc(CN(C)C(=O)CCl)cc1 10%
O=C(Nc1cccc(S(=O)(=O)NC2=NCCC2)c1)C1CCC1 -32.4%
COc1ccc(-c2csc3ncnc(N4CCN(c5ccccc5Cl)CC4)c23)cc1 -4.5%
CCCCC(O)(CCCC)C(=O)NN(C(=O)CCl)c1ccccc1 8.2%
Oc1ccc(/C=N/NC(=S)N2CCOCC2)cc1 4.2%
CCOc1ccc(/C=C2\SC(=S)NC2=O)cc1OC -40.1%
Cc1cccc(NC(=O)NCC2CCN(c3ccc(S(=O)(=O)N4CCOCC4)cc3)CC2)c1 -10.9%
COc1cc(CNCCC2CCOC(C)(C)C2)ccc1O (centres undefined) 12.4%
Cc1ccc(N(C(C)C(=O)Nc2cccc(N(C)S(C)(=O)=O)c2)S(C)(=O)=O)cc1 (centres undefined) -21.2%
O=C(COC(=O)CNC(=O)c1ccc(Cl)cc1)Nc1cccc(S(=O)(=O)N2CCCC2)c1 6.6%
COc1ccc(Cn2c3ccc(OC)cc3c3nc4ccccc4nc32)cc1 -41.1%
O=C(CCN1C(=O)/C(=C\c2cccs2)SC1=S)Nc1ccccn1 -42%
CN1/C(=C/C(=O)CSc2ccccc2C(=O)O)C(C)(C)c2ccccc21 10.5%
Cn1c(/C(C#N)=C(\O)c2ccc(Cl)s2)nc2ccccc21 11.7%
COc1ccc(/C=N/NC(=O)COc2ccc(Cl)cc2Cl)cc1Cn1nc(C)cc1C -18%
COc1ccc(C2C(C(=O)N3CCC(C)CC3)c3ccccc3C(=O)N2C)cc1 (centres undefined) -14.1%
COc1ccc(C(=O)NCc2nnc(SCC(=O)N3CCCCC3)o2)cc1OC 8.1%
O=C(CCCCn1c(=O)[nH]c2ccccc2c1=O)NCCC1=CCCCC1 -3.1%
Cc1cc(NC(=O)Nc2cccc(C(F)(F)F)c2)no1 -7.7%
N#C/C(=N\Nc1ccc(Cl)cc1)C(=O)c1ccccc1 66.9%
Nc1ccc(S(=O)(=O)Nc2nccc(/C=C/c3ccc([N+](=O)[O-])cc3)n2)cc1 14%
O=C(CSc1nnc(CNC(=O)c2ccc(F)cc2)o1)NCCc1ccccc1 -16%
Cc1ccc2nc(CNC(=O)C3CCC(=O)N(Cc4ccccc4F)C3)cn2c1 (centres undefined) -21.3%
O=C(Nc1ccccc1)c1nnsc1S(=O)(=O)c1ccc(Cl)cc1 67.9%
CCNC(=O)NC(=O)C(C)OC(=O)c1oc2ccc(OC)cc2c1C (centres undefined) 25.1%
COc1ccccc1CNC(=O)Cn1nnnc1CN(C)C(C)C -103%
Cc1ccc(Nc2nc(-c3ccccc3)cs2)nc1 -37%
C=C(CO)C1Cc2cc(C(C)=O)ccc2O1 (centres undefined) -3.8%
O=C(c1cccc(S(=O)(=O)N2CCc3ccccc3C2)c1)N1CCN(c2ccc(O)cc2)CC1 -37.3%
COc1cccc(CNc2ncn[nH]2)c1OCc1ccc(F)cc1 -21.2%
N#CC(c1ccc(Cl)cc1)c1ccc2c(C(F)(F)F)cc(C(F)(F)F)nc2n1 (centres undefined) 39.5%
COc1cc(NC(=O)[C@H](C)NC(=O)N2CCn3c2nc2ccccc23)cc(OC)c1 5.6%
COc1ccc(CCn2c(C)c(C(C)=O)c(C(C)=O)c2C)cc1OC -23.3%
S=C(NCc1ccco1)N1CCN(Cc2ccco2)CC1 -6.3%
COc1ccc(NC(=O)c2cc3ccc4c5ccccc5[nH]c4c3cc2O)cc1 -6.7%
COc1ccc2nc(NCCCO)[nH]c2c1 -28.1%
COc1cccc(-c2nn3c(-c4cccc(C)c4)nnc3s2)c1 -87.2%
NC(=O)c1cccc(NC(=O)Nc2ccc(Cl)cc2)c1 9.4%
COCCNC(=S)NNC(=O)CSCc1ccc(Cl)cc1Cl -40.2%
C/C(=N\NC(=O)C1(C)CC1(Br)Br)c1ccc(NC(=O)c2ccc(C)o2)cc1 (centres undefined) 13.4%
CN(C)S(=O)(=O)N1CCC(Oc2ccc(C(=O)NC3CCCCC3)cc2)CC1 -24.9%
O=C1Cc2cc(S(=O)(=O)N3CCCCC3)ccc2N1 -22.1%
O=C1/C(=C/c2cccs2)COc2ccccc21 -19%
Cc1cccc2sc(NC(=O)CSc3cn[nH]n3)nc12 19%
Cc1ccc2c(c1)c1c(n2CC(O)Cn2ccnc2C)C(=O)CCC1 (centres undefined) -18.6%
O=C(NCCOc1ccc(Cl)cc1)c1ccc2ccccc2n1 -22.8%
Cc1nc2ccc(S(=O)(=O)Nc3cccc(-c4nc5cccnc5s4)c3C)cc2s1 -33.3%
O=c1[nH]cnc2c1sc1nc(-c3ccccc3)c3c(c12)CCCC3 34.8%
Cc1cc(C)n2nc(N)c(N=Nc3ccc4c(c3)OCO4)c2n1 22.6%
COc1ccc(NS(=O)(=O)c2ccc(Br)cc2)cn1 -35.5%
COc1ccc(Nc2nc3ccccc3nc2NS(=O)(=O)c2cccs2)c(OC)c1 18%
COC(=O)/C=C/c1ccc(-n2ccnc2)cc1 -9.9%
Cc1ccc(NC2=Nc3ccccc3N3C2=Nc2c(c(C)nn2-c2ccccc2)C3c2ccc(O)c(O)c2)cc1 (centres undefined) 2.5%
COc1ccccc1C1C(C#N)=C(N)N(c2cccnc2)C2=C1C(=O)CC(C)(C)C2 (centres undefined) -21.9%
O=C(/C=C/c1cccc([N+](=O)[O-])c1)Nc1ccccc1N1CCOCC1 -27.5%
CN1C(CC(=O)Nc2ccc(Cl)cc2Cl)c2ccccc2CC1(C)C (centres undefined) 2.4%
Cc1nnc(SCCn2c(N3CCCC(C)C3)nc3c2c(=O)[nH]c(=O)n3C)s1 (centres undefined) -9.1%
O=C(N/N=C/c1cc([N+](=O)[O-])c(N2CCOCC2)cc1N1CCOCC1)c1cccnc1 -24.1%
Brc1cc(Br)c2nc3c(cc2c1)CCC3 -13.3%
CCC(C)(C)c1ccc(OCC(=O)N(C)C)c(C(C)(C)CC)c1 26.1%
N#C/C(=C(/O)c1ccccc1F)c1nc2cc(C(F)(F)F)ccc2s1 -28.9%
COc1ccccc1NC(=S)N(CCN1CCOCC1)Cc1ccccc1F -31.9%
Cc1cc([N+](=O)[O-])nn1CCCC(=O)Nc1ccc(Cl)cc1Cl -21%
CCN1CCS/C1=C/C=C/C1=[N+](CC)CCS1 14%
C=CCn1c(=O)c2c3c(sc2n2c(Nc4ccc(C(=O)OCC)cc4)nnc12)CCCC3 -30.7%
O=C(O)CCC(=O)Nc1ccc(N=Nc2ccccc2)cc1 -26.1%
Cc1ccccc1OCCCC(=O)Nc1nccs1 6.5%
COc1ccc2c(C)cc(SCC(=O)Nc3cc(C(N)=O)cc(C(N)=O)c3)nc2c1 -7%
COc1ccc(CCNc2oc(COc3ccccc3)nc2C#N)cc1 -56.7%
CCOc1ccc(Nc2nc(NCC(=O)O)nc(N)c2[N+](=O)[O-])cc1 0.9%
Nc1[nH]nc2nc3ccccc3cc12 -21.2%
Cc1ccc(C(C)C)c(OCC(O)CN2CC(C)OC(C)C2)c1 (centres undefined) 5.4%
CCc1ccc(C(=O)c2cncc(Br)c2)cc1 -3.9%
O=C(Cc1ccccc1)c1ccc2c(c1)OCCO2 -43.1%
O=C(O)c1ccc(CNCc2cccc(Oc3ccccc3)c2)cc1 -4.9%
Cc1ccc(CNc2nc(N)c([N+](=O)[O-])c(NCc3ccccc3)n2)cc1 0.5%
NNC(=O)c1cc(Cl)ccc1Cl -38.8%
Cc1ccc(C2C(=O)c3ccccc3C2=O)cc1 -11%
CC1CC(NC(=O)c2cnc3n(c2=O)CCS3)CC(C)(C)C1 (centres undefined) -9%
CC(C)(C)C1CCC(=O)N(CCSc2ccccc2)CC1 (centres undefined) -65%
Cc1ccc(Nc2n[nH]c(C)c2[N+](=O)[O-])cc1 -38.4%
COc1ccccc1Oc1nc(-c2ccccc2)cc(C)c1S(C)(=O)=O -16.2%
O=[N+]([O-])c1cc(/C=N/n2c(-c3cccnc3)n[nH]c2=S)ccc1Cl -11.7%
C/C(=N\Nc1ccc(S(=O)(=O)Nc2ccccc2)cc1[N+](=O)[O-])c1ccncc1 34.7%

inhibition, active:
CCN(CC)CCCNC(=O)C1c2ccccc2C(=O)N(C)C1c1ccc(OC)cc1 (centres undefined) 99.8%
O=C(CCl)Nc1cc2[nH]c(=O)[nH]c2cc1Br 72.1%
O=[N+]([O-])c1ccc(-c2c(O)c3ccccc3c3nc4ccccc4nc23)cc1 87.7%
CCc1ccn2cc(-c3cc(-c4ccccc4)no3)nc2c1 45.6%
O=S(=O)(c1ccccc1)c1ncc(C(F)(F)F)cc1Cl 50.2%
COc1ccc(-c2nc3cc(C)ccn3c2NCc2ccc3c(c2)OCO3)cc1 48.5%
COc1ccc(C(=O)/C=C/c2cc(OC)c(O)c(OC)c2)c(F)c1 93.6%
O=C(CSc1cccc2cccnc12)N/N=C/c1cccnc1 80%
Cc1ccc(-c2ccc(/C=C3\C(=O)ON=C3c3ccccc3)o2)c([N+](=O)[O-])c1 70.5%
Cc1ccc(Nc2nc(-c3cccs3)cs2)nc1 46%
Oc1ccc(-c2nc3c4c(ncn3n2)-c2ccccc2CC42CCCC2)cc1 99.8%
COC(=O)c1cn(NC(=O)c2cc([N+](=O)[O-])ccc2F)c(=O)c2ccccc12 78%
CCn1c(=O)c([N+](=O)[O-])c(Cl)c2ccccc21 61.2%
